In PubChem BioAssay (Tox21):
Several values for one entry are separate records, joined by “and”; a condition that tells them apart may be missing. Identical values can stand only once. Results filed as inconclusive are left out. Where a structure was tested more than once in an assay, its records may differ in their call. Activity calls are given as the source filed them. Unless noted, calls come from the whole dose curve; as a rule, active = well fitted curve in the direction sought with a large enough effect in the repeat runs; inconclusive = weak or mixed curves; inactive = no such curve, though single readings can be large; an effect the other way counts as inactive or inconclusive.

Assays:
[1] = qHTS assay to identify small molecule agonists of the RXR signaling pathway - cell viability counter screen (AID 1159529); note: nearly all actives have a fitted effect of over 50% in size; note: potency is the fitted concentration of half-maximal effect
How it was run: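 Same-well viability check after the LiveBLAzer FRET read: CellTiter-Glo added, luminescence measured after 30 min at room temperature. Reporter HEK 293T cells had been treated with compounds for 16 hr following a 5 hr preincubation.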

[2] = qHTS assay to identify small molecule antagonists of the retinoid acid receptor (RAR) signaling pathway - cell viability counter screen (AID 1159551); note: nearly all actives have a fitted effect of over 35% in size; note: potency is the fitted concentration of half-maximal effect
How it was run: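 ATP-based viability, C3RL4 cells, 6 h at 37 C with 1 uM final retinol co-added after compound; luminescence read 30 min post CellTiter-Glo, RT.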

[3] = molecular target: Luciferin 4-monooxygenase (Photinus pyralis) (UniProt P08659); assay: qHTS assay to identify small molecule inhibitors of firefly luciferase (AID 1224835); note: nearly all actives have a fitted effect of over 25% in size; note: potency is the fitted concentration of half-maximal effect
Chain of Luciferin 4-monooxygenase (Photinus pyralis) (P08659 whole entry, looked up): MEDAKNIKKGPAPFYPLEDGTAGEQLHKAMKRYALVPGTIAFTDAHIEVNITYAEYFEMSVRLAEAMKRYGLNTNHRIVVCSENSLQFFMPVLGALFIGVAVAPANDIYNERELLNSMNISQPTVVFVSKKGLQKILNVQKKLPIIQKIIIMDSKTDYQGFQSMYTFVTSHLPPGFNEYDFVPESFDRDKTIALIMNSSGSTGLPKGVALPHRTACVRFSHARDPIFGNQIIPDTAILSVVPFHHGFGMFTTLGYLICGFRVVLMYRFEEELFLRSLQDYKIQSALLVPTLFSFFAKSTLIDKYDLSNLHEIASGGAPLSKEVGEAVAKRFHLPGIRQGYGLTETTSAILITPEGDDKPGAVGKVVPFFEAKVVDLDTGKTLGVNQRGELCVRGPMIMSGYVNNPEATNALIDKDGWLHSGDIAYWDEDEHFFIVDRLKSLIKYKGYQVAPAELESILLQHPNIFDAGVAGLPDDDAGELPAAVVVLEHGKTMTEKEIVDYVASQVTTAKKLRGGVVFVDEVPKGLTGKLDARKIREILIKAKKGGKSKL
How it was run: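 Inhibition of purified Photinus luciferase is measured by luminescence. Substrate levels (D-luciferin, ATP) sit at their KM values. Each compound is tested in a concentration series.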

[4] = molecular target: Nuclear receptor subfamily 1 group I member 3 (Homo sapiens) (UniProt Q14994); assay: qHTS assay to identify small molecule antagonists of the constitutive androstane receptor (CAR) signaling pathway (AID 1224838);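 note: HepG2 cells stably expressing hCAR with CYP2B6 luciferase reporter stimulated by CITCO; nearly all actives have a fitted effect of over 40% in size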
Chain of Nuclear receptor subfamily 1 group I member 3 (Homo sapiens) (Q14994 whole entry, looked up): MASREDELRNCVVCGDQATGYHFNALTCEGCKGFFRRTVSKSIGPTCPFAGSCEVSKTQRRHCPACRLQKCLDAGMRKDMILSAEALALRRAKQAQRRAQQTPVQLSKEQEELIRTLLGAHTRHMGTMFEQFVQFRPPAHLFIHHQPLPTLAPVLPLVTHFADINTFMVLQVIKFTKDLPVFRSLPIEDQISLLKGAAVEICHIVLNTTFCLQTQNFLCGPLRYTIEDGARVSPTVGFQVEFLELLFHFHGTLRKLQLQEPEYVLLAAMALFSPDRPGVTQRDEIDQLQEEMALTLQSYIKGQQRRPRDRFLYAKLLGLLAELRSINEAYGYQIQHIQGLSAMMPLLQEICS
How it was run: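 Luminescence from a CYP2B6-2.2kb promoter reporter in hCAR-expressing HepG2 cells reflects CAR signaling. Cells received compounds at 15 concentrations and 50 nM CITCO (final), then incubated 24 h at 37 C/5% CO2.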

[5] = molecular target: Nuclear receptor subfamily 1 group I member 3 (Homo sapiens) (UniProt Q14994); assay: qHTS assay to identify small molecule agonists of the constitutive androstane receptor (CAR) signaling pathway (AID 1224839); note: nearly all actives have a fitted effect of over 15% in size; note: potency is the fitted concentration of half-maximal effect
How it was run: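 In this screen, CAR-driven CYP2B6 promoter activity is measured by luminescence in HepG2-CYP2B6-hCAR cells after 24 h with test compounds and 0.75 uM PK11195 (final concentration).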

[6] = qHTS assay to identify small molecule agonists of the estrogen related receptor signaling pathway with the pleiotropic PPARgamma coactivator (PGC) from Tox21 10K library (AID 1224842); note: nearly all actives have a fitted effect of over 15% in size
How it was run: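 Luminescence from One-Glo (30 min, room temperature) measured after PGC/ERR cells had 18 h at 37 C with pinned compound (23 nL in DMSO). Cells had been seeded at 2,000 per well and pre-incubated 6 h.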

[7] = qHTS assay to identify small molecule antagonists of the estrogen related receptor (ERR) signaling pathway from Tox21 library - cell viability counter screen (AID 1224834); note: nearly all actives have a fitted effect of over 30% in size; note: potency is the fitted concentration of half-maximal effect
How it was run: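 Compounds in DMSO were pinned onto ERR cells that had been incubated for 6 h, and the plates were held at 37 C for 17.5 h. CellTiter-Fluor reagent was then added and fluorescence was measured after 30 min.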

[8] = qHTS assay to identify small molecule agonists of the constitutive androstane receptor (CAR) signaling pathway - cell viability counter screen (AID 1224836); note: series mostly up to about 92 µM; nearly all actives have a fitted effect of over 45% in size
How it was run: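 Compound titrations (15 concentrations) went onto HepG2-CYP2B6-hCAR cells 4 h after seeding, alongside PK11195 at a final 0.75 uM; a 23 h, 37 C/5% CO2 incubation preceded CellTiter-Fluor viability measurement.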

[9] = qHTS assay to identify small molecule antagonists of the constitutive androstane receptor (CAR) signaling pathway - cell viability counter screen (AID 1224837); note: series mostly up to about 92 µM; nearly all actives have a fitted effect of over 45% in size
How it was run: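 Cells are seeded, rested 4 hr at 37 C/5% CO2, dosed with compound (15-point series) and 50 nM CITCO, incubated a further 23 hr, and then CellTiter-Fluor reagent is added before fluorescence is read. The line is HepG2 with stable hCAR and CYP2B6-2.2kb.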

[10] = qHTS assay to identify small molecule antagonists of the estrogen related receptor signaling pathway with the pleiotropic PPARgamma coactivator (PGC) from Tox21 10K library - cell viability counter screen (AID 1224840; active = well fitted cell-killing curve with a large enough effect in the repeat runs, not every such curve was filed as active; note: nearly all actives have a fitted effect of over 40% in size; note: potency is the fitted concentration of half-maximal effect)
How it was run: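 Cell viability is measured by CellTiter-Fluor fluorescence in PGC/ERR cells that receive compounds after a 6-hour attachment period and are then incubated 17.5 hours at 37 C.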

[11] = qHTS assay to identify small molecule antagonists of the estrogen related receptor signaling pathway with the pleiotropic PPARgamma coactivator (PGC) from Tox21 10K library (AID 1224841; call rule not given here; note: actives are mostly falling curves and most rising ones were filed inactive; nearly all actives have a fitted effect of over 50% in size; note: potency is the fitted concentration of half-maximal effect)
How it was run: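 Cells stably carrying the PGC/ERR reporter, seeded at 2,000 per well, received pin-transferred compounds 6 h post-plating. Exposure lasted 18 h at 37 C. Signal: One-Glo luminescence.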

[12] = molecular target: Thyrotropin receptor (Homo sapiens) (UniProt P16473); assay: qHTS assay to identify small molecule agonists of the thyroid stimulating hormone receptor (TSHR) signaling pathway (AID 1224843; calls by dose curve; note: nearly all actives have a fitted effect of over 45% in size; note: potency is the fitted concentration of half-maximal effect)
Chain of Thyrotropin receptor (Homo sapiens) (P16473 whole entry, looked up): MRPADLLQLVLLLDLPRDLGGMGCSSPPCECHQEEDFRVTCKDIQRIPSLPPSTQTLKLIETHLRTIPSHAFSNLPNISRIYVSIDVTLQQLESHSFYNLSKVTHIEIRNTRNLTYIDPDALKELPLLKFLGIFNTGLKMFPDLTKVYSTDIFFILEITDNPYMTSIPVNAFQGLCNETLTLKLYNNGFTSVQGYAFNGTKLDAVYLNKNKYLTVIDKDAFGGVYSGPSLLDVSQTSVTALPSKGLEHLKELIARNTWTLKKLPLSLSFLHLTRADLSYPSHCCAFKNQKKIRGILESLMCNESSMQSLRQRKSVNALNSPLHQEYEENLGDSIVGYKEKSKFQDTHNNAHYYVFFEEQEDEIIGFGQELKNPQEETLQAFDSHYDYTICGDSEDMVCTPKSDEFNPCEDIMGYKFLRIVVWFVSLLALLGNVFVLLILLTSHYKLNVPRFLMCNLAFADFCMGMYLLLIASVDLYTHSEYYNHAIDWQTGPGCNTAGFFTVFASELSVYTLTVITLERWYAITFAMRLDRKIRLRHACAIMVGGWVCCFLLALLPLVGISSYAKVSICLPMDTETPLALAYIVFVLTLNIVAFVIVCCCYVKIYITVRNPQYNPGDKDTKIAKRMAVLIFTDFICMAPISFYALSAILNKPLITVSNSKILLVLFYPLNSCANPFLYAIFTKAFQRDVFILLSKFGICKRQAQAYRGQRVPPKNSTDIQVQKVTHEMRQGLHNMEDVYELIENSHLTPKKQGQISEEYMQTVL
How it was run: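 A cell-based cAMP HTRF format was run in TSHR-transfected HEK293 cells, 800 per well. Treatment: 30 min, room temperature. Detection: 1 h with labelled cAMP and anti-cAMP cryptate. Concentration-response over 15 points, three replicates.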

[13] = qHTS assay to identify small molecule antagonists of the retinoic acid receptor (RAR) signaling pathway (AID 1159552; note: nearly all actives have a fitted effect of over 50% in size)
How it was run: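 Readout: luciferase luminescence, 30 min post-reagent at RT. Setup: C3RL4 RARE reporter cells, compounds plus retinol 1 uM final, 6 hr incubation at 37 C and 5% CO2.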

[14] = qHTS assay to identify small molecule agonists of the retinoic acid receptor (RAR) signaling pathway (AID 1159553)
How it was run: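 Quantitative high-throughput format: the Tox21 10K library was tested on C3RL4 RARE-luciferase cells for 6 hr at 37 C and 5% CO2, with luminescence measured after a 30 min room-temperature reagent step.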

Measured: Potency

CN1CCc2cc3c(cc2C1O)OCO3 (stereo not given)
inactive: [1] | [2] | [3] | [4] | [5] | [6]

CCCCn1cc[n+](C)c1 (tested in a mixture with another compound)
inactive: [1] | [2] | [7] | [8] | [9] | [10]

CCN(CC)CCN1C(=O)CN=C(c2ccccc2F)c2cc(Cl)ccc21
not listed: [4] | [5] | [13] | [14]
inactive: all other assays above

[C-]1=CC=CC1.[Cl][Zr+2][Cl].c1cc[cH-]c1
inactive: [1] | [2] | [7] | [8] | [9]

CC[N+]1(CC)CCC(OC(=O)C(O)(c2ccccc2)c2ccccc2)C1 (stereo not given)
not listed: [6] | [8] | [11] | [13] | [14]
inactive: all other assays above

CC(=O)[O-].CC(=O)[O-].CC(=O)[O-].[Cr+3]
inactive: [1] | [2] | [7] | [8] | [9]

COP(=S)(OC)Oc1ccc([N+](=O)[O-])c(C)c1
inactive: [1] | [2] | [8] | [9] | [4] | [12]

C1=CCC=C1
inactive: [1] | [2] | [7] | [8] | [9] | [10]

O=C(O)[C@H](O)[C@@H](O)C(=O)O
inactive: [1] | [2] | [7] | [3] | [10]

O=C1C(Cl)=C(Cl)C(=O)C(Cl)=C1Cl
60.9 µM (active) and inactive: [2] | [11]
active: [1] 38.9 µM | [7] 34.2 µM and 30.6 µM | [3] 31.6 µM and 15.9 µM | [12] 27.2 µM
54.3 µM (active) and inactive: [10]
inactive: [9] | [4] | [5] | [6]

CC(C)=CC1C(C(=O)OC(C#N)c2cccc(Oc3ccccc3)c2)C1(C)C (stereo not given)
inactive: [1] | [2] | [7] | [3] | [8] | [9] | [11] | [6]

CC(=O)[O-].CC(=O)[O-].[Co+2]
inactive: [1] | [2] | [7] | [8] | [9] | [10]

CO/N=C(/C1=NOCCO1)c1ccccc1Oc1ncnc(Oc2ccccc2Cl)c1F
inactive: [1] | [2] | [3] | [4]
active: [7] 27.3 µM

CCC1COC(Cn2cncn2)(c2ccc(Cl)cc2Cl)O1 (stereo not given)
inactive: [1] | [2] | [3] | [8] | [9] | [4] | [12]
active: [11] 61.1 µM

COP(=O)(OC)O/C(=C\Cl)c1cc(Cl)c(Cl)cc1Cl
inactive: [1] | [2] | [3] | [8] | [9]

c1ccc2c(c1)cc1ccc3cccc4ccc2c1c34
inactive: [1] | [2] | [7] | [12]
active: [3] 10.2 µM

C[C@]12Cc3cn[nH]c3C[C@@H]1CC[C@@H]1[C@@H]2CC[C@@]2(C)[C@H]1CC[C@]2(C)O
active: [1] 6.01 µM
inactive: [2] | [3] | [8] | [9] | [4] | [5] | [12]

CC(=O)O.CC(=O)O.CC(=O)O.CC(=O)O.CC(=O)O.CC(=O)O.CC(=O)O.O.O.[Cr].[Cr].[Cr]
inactive: [1] | [2] | [7] | [8] | [9]

CC(=O)[O-].CC(=O)[O-].O.O.[Zn+2]
inactive: [1] | [2] | [7] | [8] | [9] | [10]

CCOP(=O)(OCC)Oc1nc(Cl)c(Cl)cc1Cl
not listed: [1] | [4] | [6] | [10] | [11]
inactive: all other assays above

O.O.O.O=C([O-])[C@H]([O-])[C@@H]([O-])C(=O)[O-].O=C([O-])[C@H]([O-])[C@@H]([O-])C(=O)[O-].[K+].[K+].[Sb+3].[Sb+3]
active: [7] 17.3 µM | [10] 19.4 µM
inactive: [2] | [3]

Cc1c([N+](=O)[O-])c(C)c([N+](=O)[O-])c(C(C)(C)C)c1[N+](=O)[O-]
active: [5] 34.4 µM
not listed: [1] | [12]
inactive: all other assays above
